Screens: PubChem, National Center for Advancing Translational Sciences (NCATS)
An excerpt weighted towards active compounds, which were near 15% of everything screened.
HCV inh = inhibitors of hepatitis C virus infection. actives 3.4% (n = 340,000). Huh7.5.1 HCVcc-Cre infection, luciferase reporter, 44 h. Potency, µM (titrated, usually from 41.8 µM), actives largely listed as inhibitors
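HCVcc-Cre virus at an moi near 0.5 was added right after compound to cells cultured 4 h from seeding (1,000 cells/well). Luciferase activity was determined 44 h later, 15 min after substrate addition at RT.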
Pf growth 96h = P. falciparum growth inhibition at 96 hours | P. falciparum luciferase reporter growth, 96 h | Potency, µM (highest dose often 28.7 µM), actives largely listed as inhibitors | actives 6.9% (n = 320,000)
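Infected RBCs, 2% Hct / 0.05% parasitemia final; luciferase-reporter P. falciparum; cpd 96 h, 37 C, 5% CO2; luciferase detection reagent; luminescence.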
Sm TGR inh = blocks Schistosoma mansoni thioredoxin glutathione reductase; actives 3% (n = 360,000); purified TGR, DTNB reduction, TNB absorbance 405 nm; Q962Y6; Potency, µM (titrated, usually from 114 µM), hits mostly inhibitors; further: nearly all actives have a fitted effect of over 60% in size
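Kinetic colorimetric format: TGR-catalysed, NADPH-driven DTNB reduction monitored via TNB absorbance. Enzyme dispensed at 20 nM; compound exposure 15 min at room temperature before reaction start.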
Pf growth 48h = P. falciparum growth inhibition at 48 hours (one generation); Potency, µM (top dose mostly 28.7 µM), most hits filed as inhibitors; actives 5.9% (n = 310,000); P. falciparum luciferase growth in erythrocytes, 48 h
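Here the parasites carry a stable luciferase gene and grow inside erythrocytes in Albumax-based RPMI medium with compound for one erythrocytic cycle. Activity is scored as loss of luminescent signal.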
HCMV inh = blocks human cytomegalovirus replication. activity change, negative = inhibition, % at 57.5 µM. HFF cells, HCMV-luciferase reporter, 72 h; active compounds read low. actives 4.5% (n = 410,000); in the data active means activity change below about -60%; inconclusive means no clear call, values can overlap the other calls; inactive means above about -39%
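HFF cells seeded 16 h at 37C, treated with compounds, infected with luciferase-reporter HCMV at MOI 1 PFU/cell; luciferase read at 72 h post infection, normalized to buffer-only and Salinomycin controls.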
SARS PLP yeast = blocks SARS-CoV papain-like protease in a yeast assay; S. cerevisiae expressing SARS-CoV PLpro, growth rescue; Potency, µM (series often up to 32.9 µM), usual class: activators; actives 0.19% (n = 330,000); calls by dose curve; further: nearly all actives have a fitted effect of over 55% in size
Numbers stand for hits; 0 = inactive; ? = inconclusive; - = not tested or not shown; [ ] = another dose, or the depositor's remark. Unless noted, the call rests on the fitted dose curve; in most records, active means well fitted curve in the direction sought with a large enough effect; inconclusive means small, poorly fitted or top-dose-only effect, or another doubt; inactive means no such curve, though single readings can be large; an effect the other way counts as inactive or inconclusive.

SMILES	HCV inh	Pf growth 96h	Sm TGR inh	Pf growth 48h	HCMV inh	SARS PLP yeast
COc1ccc(S(=O)(=O)n2ccc(C(C)Oc3ccc(-c4ccccc4)c(F)c3)n2)cc1 (stereo unspecified)	?	17µM	0	13µM	?	0
Cc1cc(Br)c2nc3c(c(C(=O)O)c2c1)CCCCC3	0	8.3µM	0	0	0	0
CCCC(=O)N1CCC1(C)C(=O)NS(=O)(=O)c1cccc(C)c1 (stereo unspecified)	-	-	-	-	0	-
O=C(N/N=C/c1c(O)n(Cc2ccccc2)c(=O)c2ccccc12)c1cccnc1	0	15µM	0	?	0	?
COc1ccc(-n2c(C)cc(C(=O)CSc3ccc(NC(C)=O)cc3)c2C)cc1	0	0	0	?	0	0
O=c1oc(-c2ccccc2)cc(Cl)c1Cl	?	0	?	0	-101	0
O=C(c1ccc([N+](=O)[O-])s1)N1CCN(c2ccc(C(F)(F)F)cn2)CC1	?	3.3µM	0	?	0	0
Cc1cccc(C)c1NC(=O)Cn1nc(-c2ccc(Cl)s2)ccc1=O	?	0	0	0	0	0
CC(C)(C)c1ccc(C(=O)c2c[nH]c(C(=O)NCCCN3CCOCC3)c2)cc1	?	10µM	0	13µM	0	0
Cc1nc(N2CCOCC2)[nH]c(=O)c1C	0	0	0	0	0	0
COc1ccc(C(=O)c2cc(C(C)=O)c(Nc3ccccc3)s2)cc1	3.2µM	?	0	0	0	0
CCOC(=O)c1c(C)[nH]c(C)c1C(=O)CN1C(=O)NC2(CCCCCC2)C1=O	0	?	0	6.6µM	0	0
O=C(NCCC1=CCCCC1)C1CCN(S(=O)(=O)c2ccc(Br)s2)CC1	0	?	0	?	0	0
O=C(NC1CCCCC1)C1CC(=O)N(c2cccc([N+](=O)[O-])c2)C1 (stereo unspecified)	0	0	0	0	0	0
O=C(CN(Cc1ccc(F)cc1)C(=O)CCC(=O)Nc1ccccn1)NCc1ccco1	0	?	0[11.4 µM]	-	0	0
Cn1c(N2CCCC2)nc2c1c(=O)n(Cc1cccc(F)c1)c(=O)n2C	?	10.4µM	0	?	0	0
COc1ccc(-c2cn[nH]c2-c2ccc(OCc3ccc(F)cc3)cc2O)cc1OC	?	0	0	10.4µM	?	0
O=C(CN1CCN(c2ncccn2)CC1)N(Cc1ccccc1)c1ccc(F)cc1	0	12µM	0	0	0	0
OC[C@@H](O)[C@@H](O[C@H]1O[C@H](CO)[C@@H](O)[C@H](O)[C@H]1O)[C@H](O)[C@@H](O)CO	0	-	0	-	0	0
COc1ccc(C(=O)N/C(=C\c2cn(S(=O)(=O)N(C)C)c3ccccc23)C(=O)N2CCCC2)cc1	-	-	-	-	0	-
COc1ccc(C2=NN(C(=O)CSc3nnc(-c4ccccc4F)o3)C(c3ccco3)C2)cc1 (stereo unspecified)	0	?	0	?	0	0
CC(Cc1cccs1)NC(=O)Nc1ccc(Cl)cc1 (stereo unspecified)	0	-	0	0	0	0
CN(C)c1ccc(NC(=O)Cn2cc3c(n2)CCCC3)cc1	0	?	0	?	-99	0
Cc1c(CCC(=O)NCCCn2ccnc2)c(=O)oc2c(C)c3occ(C(C)(C)C)c3cc12	?	9.28µM	0	?	0	0
O=C(NCc1ccccn1)C1CCN(C2CCN(Cc3cccc(F)c3)CC2)CC1	-	-	-	-	0	-
SMILES	HCV inh	Pf growth 96h	Sm TGR inh	Pf growth 48h	HCMV inh	SARS PLP yeast
COc1cc(-c2n[nH]c3ccnc(-c4cccc5ncccc45)c23)cc(OC)c1OC	-	-	-	-	0	-
Cn1c(=O)cc(SCC(=O)NCCC2=CCCCC2)c2ccc(Cl)cc21	0	15µM	0	0	0	0
Cn1c(SCC(=O)N2CCN(S(=O)(=O)c3ccc(Cl)cc3)CC2)nc2ccccc21	0	10µM	0	-	0	0
N#CCc1nc2ccccc2c(=O)[nH]1	0	0	0	0	0	0
Cc1nn(-c2ccccc2)c2sc(C(=O)c3c(N)n(C)c(=O)n(C)c3=O)cc12	0	?	0	1.5µM	0	0
CCSc1nnc(-c2cccnc2)n1-c1ccc(Cl)c(C)c1	0	11.7µM	0	-	0	0
O=C(COc1ccc(F)cc1)c1ccc2c(c1)CCCC2	0	-	-	-	0	-
COc1ccc(-c2nn(-c3ccccc3)cc2/C=N/NC(=O)c2cccc(S(=O)(=O)Nc3ccccc3Cl)c2)cc1	?	2.9µM	0	9.3µM	-101	0
Cc1ccnc(Nc2nc(-c3c(C)nc4sccn34)cs2)c1	12.6µM	?	0	3.29µM	-75.7	0
COc1ccc(C2=NC3(CCCCCC3)N(CC(=O)Nc3ccc(C)c(C)c3)C2=O)cc1	-	-	0	-	0	-
Cn1cnc2c1c(=O)n(Cc1cccc(F)c1)c(=O)n2C	0	0	0	0	0	0
O=C(CCN1C(=O)/C(=C/c2ccccc2Cl)SC1=S)NC1CCCC1	?	?	0	0	0	0
COc1ccc(C(=O)Nc2c(Cl)cc(Cl)cc2C(=O)N2CCOCC2)cc1	0	0	0	0	0	0
COC(=O)C(C)N(C(=O)c1cccc2ccccc12)c1c(C)cccc1C (stereo unspecified)	?	-	0	14.7µM	0	0
CC(C)CNc1nc2c(c(=O)n(C)c(=O)n2C)n1Cc1cccc(Br)c1	0	0	0	11.7µM	0	0
COc1ccc(CCn2c(C)c(C(C)=O)c(C(C)=O)c2C)cc1OC	0	?	0	0	0	0
CC1(C(=O)OCC(=O)Nc2nnc(-c3ccccc3)o2)CC1(Cl)Cl (stereo unspecified)	0	0	0	?	0	0
CCOC(=O)C1=C[C@@H](C(C)(C)C)N(S(=O)(=O)c2ccc(C)cc2)[C@H]1c1ccc(Cl)c(Cl)c1	-	-	-	-	-88	-
CCC(Sc1ccc2nnc(-c3ccc(F)cc3)n2n1)C(=O)OC (stereo unspecified)	0	0	0	?	-93	0
CC(C)NC(=O)c1cc2c(Cl)nc3ccccc3c2s1	-	-	0	-	0	-
O=C1c2ccccc2-n2c1nc1ccccc1c2=O	0	0.0037µM	0	0.33µM	0	0
Cc1ccc(CN(C)C(=O)COc2ccc(S(=O)(=O)N3CCCC3)cc2[N+](=O)[O-])c(C)c1	0	?	0	12µM	0	0
CCOc1ccc(CCNS(=O)(=O)c2cc3c(cc2C)NC(=O)CO3)cc1OCC	0	?	0	0	0	0
CCOCCCNC(=O)c1cc(Sc2nnc(C)s2)nc2ccccc12	10µM	0	0	0	0	0
